According to PubChem BioAssay (EPA / NIEHS):
Active and inactive are the calls of the source. The calls were made as follows: active = hit-call score of the fitted dose curve at least 0.9, where 1 is the maximum; inactive = score below 0.9.

Tests used:
Details in all cases: mRNA level, 48 h; actives raise or lower the signal
[1] = read-out: Insulin Like Growth Factor 1 (IGF1), IGF1 (gene 3479); test: LTEA_HepaRG_IGF1: Life Technologies and Expression Analysis (LTEA) Assay for Insulin Like Growth Factor 1 (IGF1) using HepaRG (AID 2283506)
Procedure, shortened: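 HepaRG, plated 48 h, then switched to serum-free induction media; test chemical 8-pt half-log from 100 uM (0.5% DMSO), duplicate, 48 h. Lysis in RLT, TaqMan qRT-PCR, norm. ACTB/GAPDH/POLR2A. Bidirectional fit vs DMSO.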

[2] = read-out: Intercellular Adhesion Molecule 1 (ICAM1), ICAM1 (gene 3383); test: LTEA_HepaRG_ICAM1: Life Technologies and Expression Analysis (LTEA) Assay for Intercellular Adhesion Molecule 1 (ICAM1) using HepaRG (AID 2283507)
Procedure, shortened: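 Differentiated human HepaRG cells in serum-free induction medium exposed 48 h in duplicate to 8 half-log concentrations (top 100 uM, 0.5% DMSO). ICAM1 mRNA quantified by TaqMan qRT-PCR, normalized to ACTB, GAPDH and POLR2A; bidirectional fitting versus DMSO.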

[3] = read-out: Insulin-like growth factor-binding protein 1 (IGFBP1), IGFBP1 (gene 3484); test: LTEA_HepaRG_IGFBP1: Life Technologies and Expression Analysis (LTEA) Assay for Insulin-like growth factor-binding protein 1 (IGFBP1) using HepaRG (AID 2283508)
Procedure, shortened: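 HepaRG cells, plated 48 h then switched to serum-free induction medium, exposed in duplicate for 48 h to 8-point half-log series from 100 uM in 0.5% DMSO. mRNA measured by qRT-PCR, normalized to ACTB/GAPDH/POLR2A; bidirectional fit versus DMSO.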

[4] = read-out: Interleukin 6 (IL6), IL6 (gene 3569); test: LTEA_HepaRG_IL6: Life Technologies and Expression Analysis (LTEA) Assay for Interleukin 6 (IL6) using HepaRG (AID 2283509)
Procedure, shortened: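 HepaRG cells exposed in duplicate for 48 h to eight half-log concentrations, top 100 uM, in 0.5% DMSO serum-free induction medium. mRNA measured by qRT-PCR, normalized to ACTB, GAPDH and POLR2A. Bidirectional fit versus DMSO.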

[5] = read-out: Interleukin 6 Receptor (IL6R), IL6R (gene 3570); test: LTEA_HepaRG_IL6R: Life Technologies and Expression Analysis (LTEA) Assay for Interleukin 6 Receptor (IL6R) using HepaRG (AID 2283510)
Procedure, shortened: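 Readout is IL6R transcript level by TaqMan qRT-PCR, normalized to three housekeeping genes and fitted bidirectionally against 0.5% DMSO controls. Human HepaRG cells received chemicals for 48 h in serum-free induction medium, highest concentration 100 uM.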

[6] = read-out: Potassium channel subfamily K member 1 (KCNK1), KCNK1 (gene 3775); test: LTEA_HepaRG_KCNK1: Life Technologies and Expression Analysis (LTEA) Assay for Potassium channel subfamily K member 1 (KCNK1) using HepaRG (AID 2283511)
Procedure, shortened: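 Differentiated HepaRG cells, 48 h exposure in serum-free induction medium with 0.5% DMSO; 8 concentrations, half-log from 100 uM, duplicate. KCNK1 mRNA by qRT-PCR, normalized to ACTB, GAPDH, POLR2A; bidirectional fit vs DMSO.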

[7] = read-out: Keratin 19 (KRT19), KRT19 (gene 3880); test: LTEA_HepaRG_KRT19: Life Technologies and Expression Analysis (LTEA) Assay for Keratin 19 (KRT19) using HepaRG (AID 2283512)
Procedure, shortened: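 Differentiated HepaRG cells in serum-free induction medium, exposed 48 h in duplicate to 8 half-log concentrations up to 100 uM in 0.5% DMSO. KRT19 mRNA by qRT-PCR, normalized to ACTB, GAPDH, POLR2A; bidirectional fit vs DMSO.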

[8] = read-out: JUN Transcription Factor, JUN (gene 3725); test: LTEA_HepaRG_JUN: Life Technologies and Expression Analysis (LTEA) Assay for JUN Transcription Factor using HepaRG (AID 2283513)
Procedure, shortened: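 Cells plated 48 h, medium switched to serum-free induction medium, then dosed 48 h (100 uM top, half-log dilutions, 0.5% DMSO). RNA isolated; JUN measured by qRT-PCR against three housekeeping genes; gain or loss fitted relative to DMSO.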

[9] = read-out: Lipase C (LIPC), LIPC (gene 3990); test: LTEA_HepaRG_LIPC: Life Technologies and Expression Analysis (LTEA) Assay for Lipase C (LIPC) using HepaRG (AID 2283514)
Procedure, shortened: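 HepaRG cells, 48 h after plating, treated in duplicate for 48 h in serum-free induction medium over 8 half-log concentrations from 100 uM, 0.5% DMSO. LIPC mRNA by TaqMan qRT-PCR normalized to ACTB/GAPDH/POLR2A; bidirectional fit versus DMSO.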

[10] = read-out: Lipoprotein lipase (LPL), LPL (gene 4023); test: LTEA_HepaRG_LPL: Life Technologies and Expression Analysis (LTEA) Assay for Lipoprotein lipase (LPL) using HepaRG (AID 2283515)
Procedure, shortened: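 Differentiated HepaRG cells, plated 48 h, then exposed 48 h in serum-free induction medium to 8 concentrations (top 100 uM, half-log steps) in 0.5% DMSO, duplicate. LPL mRNA measured by qRT-PCR, normalized to ACTB, GAPDH and POLR2A.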

[11] = read-out: MicroRNA 122 (MIR122), gene 406906; test: LTEA_HepaRG_MIR122: Life Technologies and Expression Analysis (LTEA) Assay for MicroRNA 122 (MIR122) using HepaRG (AID 2283516); also: the transcript read is the microRNA miR-122
Procedure, shortened: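 HepaRG plated 48 h, switched to serum-free induction medium, then treated in duplicate for 48 h (100 uM top, half-log steps, 0.5% DMSO vehicle). RNA isolated, qRT-PCR performed, concentration-response fitted both directions relative to DMSO.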

[12] = read-out: matrix metalloproteinase-10 (MMP10), MMP10 (gene 4319); test: LTEA_HepaRG_MMP10: Life Technologies and Expression Analysis (LTEA) Assay for matrix metalloproteinase-10 (MMP10) using HepaRG (AID 2283517)
Procedure, shortened: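 Differentiated HepaRG cells in serum-free induction medium exposed 48 h in duplicate to 8-point half-log series up to 100 uM in 0.5% DMSO. mRNA quantified by qRT-PCR, normalised to ACTB, GAPDH, POLR2A; bidirectional fit versus DMSO.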

[13] = read-out: MYC, MYC (gene 4609); test: LTEA_HepaRG_MYC: Life Technologies and Expression Analysis (LTEA) Assay for MYC using HepaRG (AID 2283518)
Procedure, shortened: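 Differentiated HepaRG cells exposed 48 h in serum-free induction medium to 8 concentrations (top 100 uM, half-log steps; 0.5% DMSO), duplicate. MYC mRNA measured by Fluidigm qRT-PCR, normalized to ACTB, GAPDH, POLR2A; bidirectional fit versus DMSO.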

[14] = read-out: matrix metalloproteinase-3 (MMP3), MMP3 (gene 4314); test: LTEA_HepaRG_MMP3: Life Technologies and Expression Analysis (LTEA) Assay for matrix metalloproteinase-3 (MMP3) using HepaRG (AID 2283519)
Procedure, shortened: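 HepaRG cells (~100,000/well) in serum-free induction medium were dosed in duplicate for 48 h with an 8-point half-log series from 100 uM, 0.5% DMSO. MMP3 mRNA was quantified by Fluidigm TaqMan qRT-PCR, normalized to three housekeeping genes.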

[15] = read-out: Paternally Expressed 10 (PEG10), PEG10 (gene 23089); test: LTEA_HepaRG_PEG10: Life Technologies and Expression Analysis (LTEA) Assay for Paternally Expressed 10 (PEG10) using HepaRG (AID 2283520)
Procedure, shortened: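 HepaRG, 48 h post-plating → serum-free induction medium → 48 h chemical exposure (duplicate, 8-pt, max 100 uM, half-log, 0.5% DMSO) → lysis in RLT → TaqMan qRT-PCR for PEG10, ACTB/GAPDH/POLR2A normalisation.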

[16] = read-out: Protein phosphatase 2A (PPP2R4), PTPA (gene 5524); test: LTEA_HepaRG_PPP2R4: Life Technologies and Expression Analysis (LTEA) Assay for Protein phosphatase 2A (PPP2R4) using HepaRG (AID 2283522)
Procedure, shortened: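 Readout is PPP2R4 transcript level by microfluidic qRT-PCR after 48 h chemical treatment of human HepaRG liver cells. Concentrations spanned 100 uM downward in half-log steps; gain or loss of signal was fitted relative to DMSO.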

[17] = read-out: Phosphatase and tensin (PTEN), PTEN (gene 5728); test: LTEA_HepaRG_PTEN: Life Technologies and Expression Analysis (LTEA) Assay for Phosphatase and tensin (PTEN) using HepaRG (AID 2283523)
Procedure, shortened: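 HepaRG cells, 48 h after plating, exposed in duplicate for 48 h in serum-free induction medium to 8 half-log concentrations up to 100 uM (0.5% DMSO). PTEN mRNA by qRT-PCR, normalized to ACTB, GAPDH, POLR2A; bidirectional fit versus DMSO.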

[18] = read-out: solute carrier (SLC22A1), SLC22A1 (gene 6580); test: LTEA_HepaRG_SLC22A1: Life Technologies and Expression Analysis (LTEA) Assay for solute carrier (SLC22A1) using HepaRG (AID 2283524)
Procedure, shortened: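 Differentiated human HepaRG cells in serum-free induction medium, exposed 48 h in duplicate to 8-point half-log series from 100 µM top in 0.5% DMSO. SLC22A1 mRNA by TaqMan qRT-PCR normalized to ACTB, GAPDH, POLR2A; bidirectional fit versus DMSO.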

[19] = read-out: Pyruvate Dehydrogenase Kinase 4 (PDK4), PDK4 (gene 5166); test: LTEA_HepaRG_PDK4: Life Technologies and Expression Analysis (LTEA) Assay for Pyruvate Dehydrogenase Kinase 4 (PDK4) using HepaRG (AID 2283525)
Procedure, shortened: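 HepaRG cells plated 48 h, then switched to serum-free induction medium and exposed in duplicate for 48 h to 8 half-log concentrations from 100 uM in 0.5% DMSO. PDK4 mRNA measured by qRT-PCR, normalized to ACTB, GAPDH and POLR2A; bidirectional fit versus DMSO.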

[20] = read-out: NAD(P)H dehydrogenase [quinone] 1 (NQO1), NQO1 (gene 1728); test: LTEA_HepaRG_NQO1: Life Technologies and Expression Analysis (LTEA) Assay for NAD(P)H dehydrogenase [quinone] 1 (NQO1) using HepaRG (AID 2283526)
Procedure, shortened: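 HepaRG, 48 h post-plating → serum-free induction medium → test chemical 48 h (duplicate, 100 uM top, half-log x8, 0.5% DMSO) → RNA isolation → qRT-PCR, ACTB/GAPDH/POLR2A normalization; bidirectional curve fit vs DMSO baseline.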

Measured: outcome

CCC(C)=NO
inactive: [1] | [2] | [3] | [4] | [5] | [6] | [7] | [8] | [9] | [10] | [11] | [12] | [13] | [14] | [15] | [16] | [17] | [18] | [19] | [20]
